# Compound activity (PubChem)
# KCNQ2 enhance: KCNQ2 (rat) channel potentiation | 0.54% of 310,000 active | CHO-K1 KCNQ2, FluxOR thallium flux fluorescence; stronger effect = higher value | O88943 | B-score at 10 µM | AID 2239;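 active = fluorescence ratio B-score at least 3 SD of library B-scores, with initial fluorescence B-score within 3 of them, cut at about 5.3 in these data; same plate scores as AID 2156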;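 note: B-score of peak minus minimum over baseline fluorescence ratio after K+ and Tl+ stimulus; positive B-score means potentiation of KCNQ2 with more thallium influx and brighter signal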
# Target sequence (O88943 whole entry, looked up): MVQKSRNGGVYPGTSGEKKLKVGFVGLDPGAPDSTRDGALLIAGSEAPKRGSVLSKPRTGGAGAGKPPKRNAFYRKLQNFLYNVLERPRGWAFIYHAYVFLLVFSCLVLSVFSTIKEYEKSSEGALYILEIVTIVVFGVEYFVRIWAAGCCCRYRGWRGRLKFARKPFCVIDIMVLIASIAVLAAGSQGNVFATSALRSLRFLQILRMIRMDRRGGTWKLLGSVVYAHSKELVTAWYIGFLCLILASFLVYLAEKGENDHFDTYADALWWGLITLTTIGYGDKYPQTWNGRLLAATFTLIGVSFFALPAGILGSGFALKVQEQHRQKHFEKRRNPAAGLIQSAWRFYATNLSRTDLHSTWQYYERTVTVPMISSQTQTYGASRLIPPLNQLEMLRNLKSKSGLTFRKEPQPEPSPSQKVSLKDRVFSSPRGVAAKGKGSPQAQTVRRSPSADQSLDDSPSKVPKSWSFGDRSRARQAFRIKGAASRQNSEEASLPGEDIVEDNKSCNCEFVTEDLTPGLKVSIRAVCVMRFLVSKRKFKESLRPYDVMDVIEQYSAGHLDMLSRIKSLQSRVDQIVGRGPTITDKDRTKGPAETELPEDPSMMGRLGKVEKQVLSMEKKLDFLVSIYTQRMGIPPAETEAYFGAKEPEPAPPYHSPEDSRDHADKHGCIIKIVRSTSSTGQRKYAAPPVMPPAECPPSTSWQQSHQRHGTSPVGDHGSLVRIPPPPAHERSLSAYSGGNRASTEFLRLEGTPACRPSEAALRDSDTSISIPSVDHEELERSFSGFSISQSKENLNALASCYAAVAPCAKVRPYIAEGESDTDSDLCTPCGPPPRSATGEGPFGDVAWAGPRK
# KCNQ2 block: inhibitors of rat KCNQ2 potassium channel | O88943 | B-score at 10 µM | 1.1% of 310,000 active | AID 2156 | CHO-K1 KCNQ2, FluxOR thallium flux, 20 min; stronger effect = lower value;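 active = fluorescence ratio B-score at most minus 3 library SDs, with starting brightness B-score within 2 library SDs, cut at about -5.5 in these data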
# * hit, by the source's call; i = inactive; nt = not tested or not shown. Sampled rows, rich in hits. Any-hit rate of the full collection: about 1.6%.
SMILES,KCNQ2 enhance,KCNQ2 block
CCC(C)(C)NC(=O)C(c1ccccn1)N(C(=O)c1csnn1)c1ccc(C)c(C)c1 (centres undefined),nt,i
CCCCN(S(=O)(=O)c1ccccc1)S(=O)(=O)c1ccccc1,-6,-6*
CN(c1ccccc1C(=O)Nc1cccc([N+](=O)[O-])c1)S(=O)(=O)c1ccccc1,nt,i
COC(=O)[C@H](C)NC(=O)NC1CCCc2ccccc21 (some centres undefined),-6.5,-6.5*
C=C(C)COc1ccc(-c2ncncc2Oc2ccc(OC)cc2)c(O)c1,-5.8,-5.8*
Cc1ccc(C(=O)N/C(=C\c2cn(C)c3ccccc23)C(=O)N2CCOCC2)cc1,-6.3,-6.3*
COc1ccc(C(=O)Nn2c(C)nc3ccccc3c2=O)cc1OC,nt,i
Cc1cc(OCc2cc(C(=O)N(C)CCOc3ccccc3)no2)cc(C)c1Cl,-5.7,-5.7*
Cc1ccc(CNC(=O)COC(=O)CCC(=O)c2cccs2)cc1,0.17,i
COc1ccc(C2=Nn3c(C)nnc3SC2)cc1,1.2,i
OC(CNCc1ccco1)COc1ccccc1 (centres undefined),nt,i
CCn1nc(C)c(CNC(=O)Nc2ccccc2C(=O)OC)c1C,nt,i
O=C(NCCCN1CCCC1=O)c1cc(-c2cccnc2)nc2ccc(Cl)cc12,-6.5,-6.5*
CCOC(=O)N1CCC2(CC1)NCCc1c2[nH]c2ccccc12,0.58,i
CC1(CCBr)C(=O)N(c2ccccc2)c2ccccc21 (centres undefined),nt,i
COc1cccc(NC(=O)CC(=O)c2ccccc2)c1,nt,i
O=C(N/N=C/c1cccc([N+](=O)[O-])c1)C1CC1c1ccccc1 (centres undefined),15*,i
O=C(CSc1nnc(CNC(=O)c2cccs2)o1)Nc1ccc(F)cc1F,0.59,i
CCCCN(C)Cc1c(C(=O)N2CCc3ccccc3C2)nc2ccc(Cl)cn12,-5.6,-5.6*
O=C(COc1ccc(F)cc1)Nc1nnc(S(=O)(=O)N2CCCC2)s1,nt,i
COC(=O)c1sccc1NC(=O)c1c(C)c(-c2cccc(Cl)c2)nc2ccccc12,-5.7,-5.7*
COc1ccc(C(=O)N/C(=C\c2ccco2)C(=O)OCc2ccco2)cc1,1.3,i
CCc1sc(C(=O)NCCCn2ccnc2)cc1Br,nt,i
NC(=O)C1CCN(C2=C(Cl)C(=O)c3ccccc3C2=O)CC1,-12,-12*
CC(=O)c1ccc(-n2c(C)ccc2-c2ccccc2)cc1,nt,i
SMILES,KCNQ2 enhance,KCNQ2 block
COc1cc(NC(=O)CSc2nc3c(c(=O)n(C)c(=O)n3C)n2C)cc(OC)c1,nt,i
CCc1ccc(-c2nc(CN3CCCC(C(=O)O)C3)c(C)o2)cc1 (centres undefined),nt,i
O=C(NCCNc1ccc([N+](=O)[O-])cc1)c1cccs1,nt,i
CCCC(=O)N(C1CC(C)C(C#N)(C#N)C1(C#N)C#N)N(C)C (centres undefined),11*,i
O=C(Nc1ccc(O)c2c(=O)cc(-c3ccccc3Cl)oc12)c1ccc(F)cc1,1.5,i
O=C(NCc1ccc2c(c1)OCO2)c1ccc2c(c1)N(Cc1c(F)cccc1Cl)C(=O)CS2,8.7*,i
Cc1ccccc1OCCC(=O)OCC(=O)NC1CCS(=O)(=O)C1 (centres undefined),1.3,i
CNC(=O)NC(=O)C(NC1CCCc2ccccc21)c1ccccc1 (centres undefined),nt,i
Cc1c(Cl)cccc1N(CC(=O)NC1CCCCC1)S(C)(=O)=O,nt,i
COc1cccc(-n2nnnc2S(C)(=O)=O)c1,-7.8,-7.8*
c1ccc(-n2cnnc2SCc2cn3ccsc3n2)cc1,nt,i
O=C(NCCc1ccccc1)C(c1ccccc1F)N(C(=O)c1csnn1)C1CC1 (centres undefined),0.31,i
C=CCNC(=O)/C(C#N)=C/c1ccc(C(=O)O)cc1,0.4,i
Cc1ccc(-c2cc(C(=O)N(C)Cc3cnn(C)c3C)c3cc(Br)ccc3n2)cc1,nt,i
N#Cc1c(/N=C/c2cccs2)sc2c1CCCCC2,-6.1,-6.1*
Cc1ccc(NC(=S)NNc2ncc(C(F)(F)F)cc2Cl)cc1,1.9,i
CC(Sc1nc2sc3c(c2c(=O)n1-c1ccccc1)CCCC3)C(=O)O (centres undefined),1.2,i
CCOC(=O)c1c(C(=O)OCC)c(C)n(CCc2ccccc2)c1C,-5.8,-5.8*
CCCSC1=C(C#N)C(c2cccs2)C(C(=O)Nc2ccccc2)=C(C)N1 (centres undefined),-8.8,-8.8*
Cc1cc(C)c(C(=O)COC(=O)[C@H](C)Nc2ccc(C(F)(F)F)cc2[N+](=O)[O-])c(C)c1,-6.2,-6.2*
Cc1cc(=O)n2nc(N3CCCC(C(=O)Nc4ccc(C)c(C)c4)C3)sc2n1 (centres undefined),nt,i
CCOCCCn1c(C)nc2c(c1=O)c1nc3ccccc3nc1n2CCC1=CCCCC1,-5.8,-5.8*
O=C1CC(N2CCN(Cc3ccccc3)CC2)C(=O)N1CCc1ccccc1 (centres undefined),0.92,i
Cc1ccc2c(C)c(C(=O)N3CCC(O)(c4ccccc4)CC3)oc2c1C,-5.9,-5.9*
C/C(=C/C(=O)O)C(=O)Nc1cccc(C(F)(F)F)c1,nt,i
SMILES,KCNQ2 enhance,KCNQ2 block
O=C(c1ccccc1)c1sc(N2CCCCCC2)nc1-c1ccccc1,-6.2,-6.2*
CCCCN(C(=O)c1cccc(S(=O)(=O)N2CCN(C)CC2)c1)c1c(N)n(CCC)c(=O)[nH]c1=O,nt,i
CC(C)n1c(=S)[nH]c2ccccc2c1=O,0.52,i
O=C1C(=O)N(C2CCS(=O)(=O)C2)C(c2cccc(O)c2)/C1=C(/O)c1ccc(Cl)cc1 (centres undefined),0.64,i
O=C(/C=C/c1ccco1)Nc1ccc2nc3n(c(=O)c2c1)CCCC3,nt,i
NS(=O)(=O)c1ccc(NC(=O)C(=O)NCCC(=O)O)cc1,nt,i
c1ccc2c(c1)ncn2-c1ncnc2sc3c(c12)CCCC3,0.16,i
N#C/C(=C\c1cccc(O)c1)C(=O)N1CCCCC1,nt,i
Cc1ccc2nc(-c3cccc(Br)c3)cc(C(=O)NC3=NCCS3)c2c1,-7.3,-7.3*
CC1CCc2c(sc(NC(=O)c3cccs3)c2C(=O)O)C1 (centres undefined),2,i
O=C(O)Cc1coc2cc3c(cc12)CCC3,nt,i
C=C[C@H]1CN2CC[C@H]1C[C@H]2[C@H](O)c1ccnc2ccc(OC)cc12,0.05,i
COc1ccccc1N1CCN(C(=O)c2cc3cc(C)ccc3[nH]2)CC1,1.7,i
O=C(Cc1nc2ccccc2[nH]1)c1ccc(Cl)cc1,nt,i
CSc1ccc(S(=O)(=O)NCc2ccccc2C)cc1,-6.1,-6.1*
CC1(C)CC(NC(=O)c2ccc(Cl)c(S(=O)(=O)N(Cc3ccccc3)c3ccccc3)c2)CC(C)(C)N1,0.19,i
Cc1cc(C)c(S(=O)(=O)Nc2ccc(Cl)cn2)c(C)c1,nt,i
